Reference: PubChem BioAssay AID652023 (National Center for Advancing Translational Sciences (NCATS), 2013)
The other results are listed elsewhere or left out. Records with an inconclusive call do not appear. Active and inactive are the calls of the source. The call rests on the fitted dose curve; in most records, active means well fitted inhibition curve with a large enough effect; inconclusive means small, poorly fitted or top-dose-only effect; inactive means flat fitted curve, though single readings scatter.

Molecular target: Thioredoxin reductase 1, cytoplasmic (Rattus norvegicus) (UniProt O89049)
Sequence (O89049 whole entry, looked up): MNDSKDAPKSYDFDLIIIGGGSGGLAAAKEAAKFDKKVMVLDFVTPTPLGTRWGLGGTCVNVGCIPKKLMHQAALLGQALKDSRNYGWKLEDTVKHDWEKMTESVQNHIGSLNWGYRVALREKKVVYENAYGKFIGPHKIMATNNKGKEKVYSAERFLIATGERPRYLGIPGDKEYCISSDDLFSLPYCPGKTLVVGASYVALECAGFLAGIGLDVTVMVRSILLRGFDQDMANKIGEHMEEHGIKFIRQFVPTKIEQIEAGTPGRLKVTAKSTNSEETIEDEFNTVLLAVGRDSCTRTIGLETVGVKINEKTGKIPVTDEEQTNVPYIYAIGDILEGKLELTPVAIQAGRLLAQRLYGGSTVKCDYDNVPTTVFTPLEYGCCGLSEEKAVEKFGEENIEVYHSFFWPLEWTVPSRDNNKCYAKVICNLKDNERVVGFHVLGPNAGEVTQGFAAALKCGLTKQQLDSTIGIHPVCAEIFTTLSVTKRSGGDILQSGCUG
Test: qHTS Assay for Inhibitors of Mammalian Selenoprotein Thioredoxin Reductase 1 (TrxR1): Hit Validation in Primary Screen
Details: recombinant TrxR1, NADPH fluorescence consumption, selenite substrate
Excerpt: The selenoprotein thioredoxin reductase (TrxR; EC 1.8.1.9) is a FAD containing homodimeric pyridine nucleotide-disulfide oxidoreductase with many cellular roles. Together with NADPH and its prime substrate thioredoxin (Trx), the enzyme forms the core of the Trx system. The mammalian Trx system exerts a wide spectrum of functions including redox regulation, antioxidant defense, regulation of transcription factors as well as support of cell growth and replication. Many of these functions involve the reduction of Trx, which may subsequently reduce a number of different substrates including ribonucleotide reductase, peroxiredoxins or NFkB. […]
Assay protocol: 2 uL of reagents (buffer in column 4 as negative control and 90 nM rTrxR1 in columns 1-3 and 5-48) were dispensed into Greiner black solid-bottom 1,536-well assay plates, followed by 1 uL of NADPH (400 uM final concentration) to each well. […] The plate was immediately transferred to a ViewLux high-throughput CCD imager (PerkinElmer), wherein kinetic measurements of NADPH fluorescence (Ex 340 nm, Em 450 nm) were acquired (8 minute kinetic read). Read 1 was utilized to assess the capacity of a compound to serve as an rTrxR1 substrate, i.e. a decrease in NADPH fluorescence compared to the no-compound background is an indication of a substrate behavior for that particular compound. […]

COc1ccc(-c2nc(CS(=O)CC(=O)N3CCC4(CC3)OCCO4)c(C)o2)cc1 (stereo unspecified)
Potency: 7.52 µM (active)
